In the experiment the test system is PXR homodimer (NR concentration 270 nM). The experiment can be described thus: PBM binding z-score (relative to random genomic background probes); higher = stronger binding; sequences stand for … in GC…GCGATTGACAGCGTAGAATGAAGG
The method in brief:
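On custom Agilent 4×180K arrays, double-stranded probes with 34-nt variable regions carried direct-repeat seeds, single-nucleotide variants, half-site ablations or random human genomic background. Ligand-free nuclear receptor dimers were applied for 1 h, and binding was read with antibodies against each partner (one per run). Binding z-scores come from regression-normalized fluorescence, with the random background probes as reference.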
For CGAACGAGGTCATTGACAGGACAGTGAATAGTAA, the PBM binding z-score came out at 3.11.
Sequence TCTAGTTGGTCACGGAGGGCACACACGACGGGTA gave a PBM binding z-score of 0.255.
Next, AGAATGAGGTCATTAAGATCAGGGAATTGCGGTC: 5.08; CGCACTAGGTCATCCAGGACAGTGAATACATTGA: 0.888.
As for TAGCCTAGGTCATGCGGCCCAGTATAGTGTCGGC, the figure is -0.926; as for GATACAGGGTCAGCTACAGGCCAGAGTATGGAAA, -0.273; as for ATCGAAAGGTCGACGCGGTGAGTATACACCGTTT, -0.368.
In the case of CCTGCTAGGTCATGGTCAGCGAATCTACAGTATG, the PBM binding z-score was -0.875.
In turn, GCTGCTAGGTCAACTGATGGTCACCTAAAGCTCG had a PBM binding z-score of -0.358.
In the case of CCGACTGGGGCAAGGTCACCATAACGCACAGCCA, the PBM binding z-score was found to be 0.544.
As for TCTCGGAGGACACCAAAGGTCAGAGCTCGACATC, the figure is 0.454.
As for AGTCAAAGTGCATCTAGGTAACGTAAGATATGCT, the figure is 0.154.
Next, CCTACTGGGCCAAAAAGTTCATTGATGCCGATAA: 9.58; ATTTGTAGGTTACATCCGGGTCATTCAGGCTATG: 4.01; CGAACTAGGTCACCCAGGACAGTGAATACATTGA: 1.13.
Regarding CGTCCGAGGTCATAGGAGGTCAGTGAAGACAGAT, the PBM binding z-score was found to be 6.7.
Next, CCTAGTTGTTCAGGAGGTCACACACCGGATATGA: 2.15; CGAACTACGTCATCCAGGACAGTGAATACATTGA: 0.144.
AATAAAGGGTCATCGTAGGCCAGAGTACGCACAG: the PBM binding z-score came out at 1.02.
For CGTCAAAGTCCAAGGTAACGTAACAGAAAGCAGC, the PBM binding z-score came to 0.233.
As for TAGCCTAGGTCATACAGGGGCCAGTATAGAAAGC, the figure is -0.101; as for CGAACAAGGTCATTGACAGGACAGTGAATAGTAA, 1.79.
ATATGTAGGTTAGCTGGGGTCATTCACACTAGGC yielded a PBM binding z-score of 4.2.
Next, CGTCCAAGGACAATGCTAGGTCAGTGAAAGCATT: 0.0712; CGAACGAGGTCATGAGTTGATAGCAAATGCCGAT: 0.602; AGAATGAGGTCAAGATCAGGGAAACAGAATACAT: 1.43.
On to CGTCCAAGGTTAAGGTCAGTGAAAGAGACTCGAA, for which the PBM binding z-score turned out to be 1.01.
As to CATACAGGGTCGGCTAGGCCAGAGTAGGGACGGC, the PBM binding z-score was -0.146.
For the sequence CCTACTGGGCCAAAGAGGTCATTGATGCCGATAA, the PBM binding z-score was 4.26.
Consider ATATGTAGGTTAGGGTCAGTCAGAAAGTAGGGAA, for which the PBM binding z-score was 1.6.
Next, AGTCAAAGTTTATCTAGGTAACGTAAGATATGCT: 0.675.
As for TAGCCTAGGTCATGCGGGACAGTATAGTGTCGGC, the figure is -0.102.
Sequence ACTTAAGGGTCAACGAGGTTATAGCACGCGTATA had a PBM binding z-score of 6.
In the case of TAGCCTAGTTCATTCAGGGGCCAGTATAGAAAGC, the PBM binding z-score came out at 0.885.
Next, CGAACAAGGTCATCCAGGACAGTGAATACATTGA: 7.22; CGTCCGAGGTCAAGGTCAGTGAAAGAGACTCGAA: 1.87.
Next, TAGCCGAGGTCATTCAGGGGCCAGTATAGAAAGC: 2.27.
Next, CCTACTCGGCCAAAAAGGTCATTGATGCCGATAA: 3.27.
With CCTTACGGGTCCCTCCAGGTTATAGCATCGGAGT, the PBM binding z-score is -0.00641.
Next, AACGAAAGGTCGAAGGTGAGTATACCCACCCGAA: -0.293.

For the origin of these results see the supplement of paper PMC6555819.
